In the supplement of paper PMC12067093, “Discovery and optimisation of a covalent ligand for TRIM25 and its application to targeted protein ubiquitination” (Chemical Science, 2025):
Targets with the largest changes are over-represented here; the source holds about 21,000 in all.

Compound: Cc1cc(ccc1-c1ccccc1)C(=O)N1CCCN(CC1)C(=O)CCl [compound 10]
Experiment: probe-labelled cysteine peptide fold change vs DMSO (competition) (log2 fold change); higher = less target engagement (more negative = stronger competition)
Conditions: 10 µM; THP-1; incubation time: 4 h
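Further: competitive profiling in live THP-1 cells: cysteine peptides tagged with an iodoacetamide desthiobiotin (IA-DTB) probe, intensity after compound treatment relative to DMSO-treated cells.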

UniProt Q5TEJ8, sequence (Q5TEJ8 whole entry, looked up): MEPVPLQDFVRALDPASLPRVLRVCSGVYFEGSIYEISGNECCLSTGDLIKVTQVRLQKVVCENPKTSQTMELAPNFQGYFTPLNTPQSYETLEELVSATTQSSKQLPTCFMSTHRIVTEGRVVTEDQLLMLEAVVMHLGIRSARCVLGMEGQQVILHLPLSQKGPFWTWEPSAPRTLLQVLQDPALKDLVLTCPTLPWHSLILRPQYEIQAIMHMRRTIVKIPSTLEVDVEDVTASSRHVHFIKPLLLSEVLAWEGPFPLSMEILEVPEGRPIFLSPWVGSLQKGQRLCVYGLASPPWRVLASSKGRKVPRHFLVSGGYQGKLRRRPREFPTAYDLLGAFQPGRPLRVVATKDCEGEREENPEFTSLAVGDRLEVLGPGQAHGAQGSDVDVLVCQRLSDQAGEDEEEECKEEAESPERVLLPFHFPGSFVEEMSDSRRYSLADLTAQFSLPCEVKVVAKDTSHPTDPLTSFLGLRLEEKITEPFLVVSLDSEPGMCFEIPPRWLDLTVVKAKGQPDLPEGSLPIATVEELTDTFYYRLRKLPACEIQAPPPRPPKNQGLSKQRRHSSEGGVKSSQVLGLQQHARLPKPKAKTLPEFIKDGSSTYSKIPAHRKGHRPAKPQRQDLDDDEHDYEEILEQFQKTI
UniProt P49458, sequence (P49458 whole entry, looked up): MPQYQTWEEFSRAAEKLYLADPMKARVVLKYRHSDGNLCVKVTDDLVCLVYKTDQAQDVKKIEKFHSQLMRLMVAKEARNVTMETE

Going from “STAT6_P42226_228_CESLVDIYSQLQQEVGAAGGELEPK (UniProt P42226)” to “SPECC1_Q5M775_578_ATEASAVEQTAESCEVQEMLK (UniProt Q5M775)”, the “probe-labelled cysteine peptide fold change” value falls from 0.0404 to -0.116.

Going from “TIGAR_Q9NQ88_114_EECPVFTPPGGETLDQVK (UniProt Q9NQ88)” to “STRADA_Q7RTN6_107_INLEACSNEMVTFLQGELHVSK (UniProt Q7RTN6)”, the “probe-labelled cysteine peptide fold change” value rises from -0.225 to 0.391.

Going from “TOR4A_Q9NXH8_230_HHCPEAR (UniProt Q9NXH8)” to “TMEM104_Q8NE00_455_DTQLAFGCGVSNK (UniProt Q8NE00)”, the “probe-labelled cysteine peptide fold change” value rises from -0.165 to -0.127.

Going from “THG1L_Q9NWX6_47_DFEADDTCLAHCWVVVR (UniProt Q9NWX6)” to “ST13_P50502_209_LLGHWEEAAHDLALACKLDYDEDASAMLK (UniProt P50502)”, the “probe-labelled cysteine peptide fold change” value falls from -0.0809 to -0.319.

First: SRP72_O76094_54_VVCLIQNGSFK (UniProt O76094)
Second: TEP1_Q99973_692_TVLVYLTDANADRLCPK (UniProt Q99973)
The “probe-labelled cysteine peptide fold change” value of the first is higher: 0.0906 for the first, -0.328 for the second.

Going from “ST14_Q9Y5Y6_268_SFDLASCDER (UniProt Q9Y5Y6)” to “TARSL2_A2RTX5_637_YHQCATIQLDFQLPIR (UniProt A2RTX5)”, the “probe-labelled cysteine peptide fold change” value rises from -0.0626 to 0.00987.

Going from “SP3_Q02447_683_KFVCPECSK (UniProt Q02447)” to “TAF6_P49848_235_EITEACVGSCEAK (UniProt P49848)”, the “probe-labelled cysteine peptide fold change” value falls from 0.188 to -0.193.

Going from “THEMIS2_Q5TEJ8_355_DCEGEREENPEFTSLAVGDR (UniProt Q5TEJ8)” to “TOE1_Q96GM8_80_SLLNQCIEER (UniProt Q96GM8)”, the “probe-labelled cysteine peptide fold change” value falls from -0.0936 to -0.52.

Going from “TK1_P04183_206_ENCPVPGKPGEAVAAR (UniProt P04183)” to “TONSL_Q96HA7_231_ECAHTMR (UniProt Q96HA7)”, the “probe-labelled cysteine peptide fold change” value falls from -0.0233 to -0.316.

First: STK11IP_Q8N1F8_707+710_TESPAVCPNCGSDHVVLLAVSR (UniProt Q8N1F8)
Second: TNS3_Q68CZ2_88_MCTICK (UniProt Q68CZ2)
The “probe-labelled cysteine peptide fold change” value of the first is higher: 0.0186 for the first, -0.357 for the second.

First: TATDN3_Q17R31_66_YNGFVLPCLGVHPVQGLPPEDQR (UniProt Q17R31)
UniProt Q17R31, sequence (Q17R31 whole entry, looked up): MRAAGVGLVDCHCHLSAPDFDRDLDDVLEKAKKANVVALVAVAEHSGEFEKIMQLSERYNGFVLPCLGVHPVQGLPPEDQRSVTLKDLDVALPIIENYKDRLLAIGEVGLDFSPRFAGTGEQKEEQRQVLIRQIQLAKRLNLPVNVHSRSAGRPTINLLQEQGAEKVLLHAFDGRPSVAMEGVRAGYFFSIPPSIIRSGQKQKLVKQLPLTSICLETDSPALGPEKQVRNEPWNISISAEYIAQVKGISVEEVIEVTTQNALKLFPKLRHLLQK
Second: TDRD7_Q8NHU6_1029_CNQWSEEASMVFR (UniProt Q8NHU6)
The “probe-labelled cysteine peptide fold change” value of the first is higher: 0.0121 for the first, -0.175 for the second.

Compared with “THOP1_P52888_175_KLSLLCIDFNK (UniProt P52888)”, “TANC1_Q9C0D5_800_MDALSCFLIK (UniProt Q9C0D5)” is lower in “probe-labelled cysteine peptide fold change” value: -0.00153 for the first, -0.167 for the second.

Compared with “SYK_P43405_597_MGCPAGCPR (UniProt P43405)”, “TANK_Q92844_318_TKPSNLVNTCIR (UniProt Q92844)” is lower in “probe-labelled cysteine peptide fold change” value: 0.0815 for the first, -0.257 for the second.

First: TCF20_Q9UGU0_1795_SEDCGGGPR (UniProt Q9UGU0)
Second: TNPO1_Q92973_862_DDLRDMFCK (UniProt Q92973)
The “probe-labelled cysteine peptide fold change” value of the first is higher: -0.142 for the first, -0.311 for the second.

First: SOS1_Q07889_838_CIVETENLEER (UniProt Q07889)
UniProt Q07889, sequence (Q07889 whole entry): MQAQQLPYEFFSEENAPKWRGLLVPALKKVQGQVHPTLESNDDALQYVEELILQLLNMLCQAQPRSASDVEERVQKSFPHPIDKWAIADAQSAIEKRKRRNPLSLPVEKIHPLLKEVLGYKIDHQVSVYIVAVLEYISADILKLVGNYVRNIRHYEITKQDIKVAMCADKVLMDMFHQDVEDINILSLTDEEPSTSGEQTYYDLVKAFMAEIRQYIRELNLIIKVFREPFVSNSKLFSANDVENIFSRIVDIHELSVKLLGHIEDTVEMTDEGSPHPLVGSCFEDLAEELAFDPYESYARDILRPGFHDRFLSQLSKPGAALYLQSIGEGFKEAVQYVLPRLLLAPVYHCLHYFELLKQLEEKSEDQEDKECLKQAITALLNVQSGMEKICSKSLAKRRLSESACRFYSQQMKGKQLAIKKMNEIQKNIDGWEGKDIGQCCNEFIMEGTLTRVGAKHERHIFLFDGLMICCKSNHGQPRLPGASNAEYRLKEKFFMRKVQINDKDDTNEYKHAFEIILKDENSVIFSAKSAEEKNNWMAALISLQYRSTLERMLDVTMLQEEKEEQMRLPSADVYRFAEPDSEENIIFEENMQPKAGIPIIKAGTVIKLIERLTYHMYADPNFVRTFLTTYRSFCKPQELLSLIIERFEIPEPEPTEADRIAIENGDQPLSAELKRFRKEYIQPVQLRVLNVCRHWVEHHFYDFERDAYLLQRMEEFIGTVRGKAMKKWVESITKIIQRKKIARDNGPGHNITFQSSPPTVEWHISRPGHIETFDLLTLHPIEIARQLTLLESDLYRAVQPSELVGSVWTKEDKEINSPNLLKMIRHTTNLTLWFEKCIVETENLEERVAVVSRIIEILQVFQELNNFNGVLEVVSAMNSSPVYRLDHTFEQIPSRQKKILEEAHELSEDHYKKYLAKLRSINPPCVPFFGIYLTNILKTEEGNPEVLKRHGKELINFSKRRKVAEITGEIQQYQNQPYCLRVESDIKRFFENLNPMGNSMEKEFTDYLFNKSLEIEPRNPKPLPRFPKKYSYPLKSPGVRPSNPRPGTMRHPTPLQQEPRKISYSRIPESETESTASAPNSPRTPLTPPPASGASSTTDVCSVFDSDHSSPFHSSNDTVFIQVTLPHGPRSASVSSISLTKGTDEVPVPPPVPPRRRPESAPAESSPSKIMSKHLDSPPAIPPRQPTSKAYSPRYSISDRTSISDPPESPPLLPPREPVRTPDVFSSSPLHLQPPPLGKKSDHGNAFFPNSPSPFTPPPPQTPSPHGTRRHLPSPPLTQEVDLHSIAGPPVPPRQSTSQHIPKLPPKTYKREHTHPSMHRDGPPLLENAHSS
Second: TMEM173_Q86WV6_12_PHSSLHPSIPCPR (UniProt Q86WV6)
The “probe-labelled cysteine peptide fold change” value of the first is higher: 0.113 for the first, 0.0393 for the second.

Compared with “SORD_Q00796_179_VLVCGAGPIGMVTLLVAK (UniProt Q00796)”, “SRP9_P49458_48_VTDDLVCLVYK (UniProt P49458)” is higher in “probe-labelled cysteine peptide fold change” value: -0.0988 for the first, 0.216 for the second.

First: SORD_Q00796_165_LPDNVTFEEGALIEPLSVGIHACR (UniProt Q00796)
Second: TMEM209_Q96SK2_495_TFTSQHFVQTPNKPDVTNENVFCIYQSAINPPHYELIYQR (UniProt Q96SK2)
The “probe-labelled cysteine peptide fold change” value of the first is lower: 0.00881 for the first, 0.145 for the second.

Compared with “STX12_Q86Y82_29_DFSSIIQTCSGNIQR (UniProt Q86Y82)”, “TEPSIN_Q96N21_273_ACGLLNCEAVLQLLTCHLR (UniProt Q96N21)” is higher in “probe-labelled cysteine peptide fold change” value: 0.143 for the first, 0.821 for the second.

Going from “THOC5_Q13769_282_HLPPPLYVLFVQATAYGQACDK (UniProt Q13769)” to “STXBP1_P61764_110_AAHVFFTDSCPDALFNELVK (UniProt P61764)”, the “probe-labelled cysteine peptide fold change” value falls from 0.435 to 0.24.

First: TGS1_Q96RS0_357_ECPASGQSEPR (UniProt Q96RS0)
Second: TNPO1_Q92973_205_SHAVACVNQFIISR (UniProt Q92973)
The “probe-labelled cysteine peptide fold change” value of the first is lower: -0.00223 for the first, 0.172 for the second.

Same assay, conditions: 50 µM; THP-1; incubation time: 4 h

First: STAT6_P42226_228_CESLVDIYSQLQQEVGAAGGELEPK (UniProt P42226)
Second: SPECC1_Q5M775_578_ATEASAVEQTAESCEVQEMLK (UniProt Q5M775)
UniProt Q5M775, sequence (Q5M775 whole entry, looked up): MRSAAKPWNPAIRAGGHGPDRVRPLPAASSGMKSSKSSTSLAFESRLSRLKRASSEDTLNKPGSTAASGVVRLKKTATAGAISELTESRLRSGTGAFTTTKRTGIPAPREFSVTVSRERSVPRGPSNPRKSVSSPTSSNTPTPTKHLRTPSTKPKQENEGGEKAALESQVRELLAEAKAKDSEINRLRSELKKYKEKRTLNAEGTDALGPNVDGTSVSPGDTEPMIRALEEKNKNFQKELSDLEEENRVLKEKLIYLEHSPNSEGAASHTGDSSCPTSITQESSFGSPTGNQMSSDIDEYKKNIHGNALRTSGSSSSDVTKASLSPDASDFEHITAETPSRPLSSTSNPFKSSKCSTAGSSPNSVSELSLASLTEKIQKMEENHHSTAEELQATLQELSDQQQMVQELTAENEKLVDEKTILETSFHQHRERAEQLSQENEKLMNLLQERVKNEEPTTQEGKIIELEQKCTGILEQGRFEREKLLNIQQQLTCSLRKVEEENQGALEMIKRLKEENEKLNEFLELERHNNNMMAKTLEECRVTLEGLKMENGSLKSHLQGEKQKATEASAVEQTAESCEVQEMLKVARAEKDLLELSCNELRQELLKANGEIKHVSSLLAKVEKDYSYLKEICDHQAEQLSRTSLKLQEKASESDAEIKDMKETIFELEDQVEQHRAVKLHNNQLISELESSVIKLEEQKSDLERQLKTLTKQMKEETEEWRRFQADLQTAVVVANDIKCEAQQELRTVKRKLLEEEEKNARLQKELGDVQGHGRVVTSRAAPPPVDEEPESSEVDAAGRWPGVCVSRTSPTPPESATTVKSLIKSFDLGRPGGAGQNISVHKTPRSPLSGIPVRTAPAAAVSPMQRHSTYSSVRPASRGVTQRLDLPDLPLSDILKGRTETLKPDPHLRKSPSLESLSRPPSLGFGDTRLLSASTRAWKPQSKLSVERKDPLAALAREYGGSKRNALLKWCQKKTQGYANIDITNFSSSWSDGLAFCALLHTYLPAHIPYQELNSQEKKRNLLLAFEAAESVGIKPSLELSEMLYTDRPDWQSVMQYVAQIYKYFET
The “probe-labelled cysteine peptide fold change” value of the first is higher: -0.0978 for the first, -0.22 for the second.

First: TIGAR_Q9NQ88_114_EECPVFTPPGGETLDQVK (UniProt Q9NQ88)
Second: STRADA_Q7RTN6_107_INLEACSNEMVTFLQGELHVSK (UniProt Q7RTN6)
The “probe-labelled cysteine peptide fold change” value of the first is lower: -1.35 for the first, 0.345 for the second.

First: TOR4A_Q9NXH8_230_HHCPEAR (UniProt Q9NXH8)
Second: TMEM104_Q8NE00_455_DTQLAFGCGVSNK (UniProt Q8NE00)
UniProt Q8NE00, sequence (Q8NE00 whole entry): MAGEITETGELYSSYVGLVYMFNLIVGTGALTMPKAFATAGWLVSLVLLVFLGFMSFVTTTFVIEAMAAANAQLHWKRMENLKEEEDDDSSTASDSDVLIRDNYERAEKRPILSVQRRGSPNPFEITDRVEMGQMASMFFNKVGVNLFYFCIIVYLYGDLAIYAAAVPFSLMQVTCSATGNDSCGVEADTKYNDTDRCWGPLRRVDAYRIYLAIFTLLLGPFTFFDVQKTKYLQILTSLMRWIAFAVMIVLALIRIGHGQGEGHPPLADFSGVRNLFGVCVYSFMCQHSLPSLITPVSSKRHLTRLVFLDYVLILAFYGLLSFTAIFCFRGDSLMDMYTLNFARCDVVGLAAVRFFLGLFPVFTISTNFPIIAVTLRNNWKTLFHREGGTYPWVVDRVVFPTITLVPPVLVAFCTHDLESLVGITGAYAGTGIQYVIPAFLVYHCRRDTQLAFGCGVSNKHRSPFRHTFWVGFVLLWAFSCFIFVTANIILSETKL
The “probe-labelled cysteine peptide fold change” value of the first is higher: 0.0719 for the first, -0.346 for the second.

First: THG1L_Q9NWX6_47_DFEADDTCLAHCWVVVR (UniProt Q9NWX6)
Second: ST13_P50502_209_LLGHWEEAAHDLALACKLDYDEDASAMLK (UniProt P50502)
The “probe-labelled cysteine peptide fold change” value of the first is higher: 0.0136 for the first, -1.1 for the second.

Compared with “SRP72_O76094_54_VVCLIQNGSFK (UniProt O76094)”, “TEP1_Q99973_692_TVLVYLTDANADRLCPK (UniProt Q99973)” is lower in “probe-labelled cysteine peptide fold change” value: -0.275 for the first, -0.442 for the second.

Compared with “ST14_Q9Y5Y6_268_SFDLASCDER (UniProt Q9Y5Y6)”, “TARSL2_A2RTX5_637_YHQCATIQLDFQLPIR (UniProt A2RTX5)” is higher in “probe-labelled cysteine peptide fold change” value: -1.09 for the first, 0.158 for the second.

First: SP3_Q02447_683_KFVCPECSK (UniProt Q02447)
Second: TAF6_P49848_235_EITEACVGSCEAK (UniProt P49848)
The “probe-labelled cysteine peptide fold change” value of the first is higher: 0.33 for the first, -1.67 for the second.

Compared with “THEMIS2_Q5TEJ8_355_DCEGEREENPEFTSLAVGDR (UniProt Q5TEJ8)”, “TOE1_Q96GM8_80_SLLNQCIEER (UniProt Q96GM8)” is lower in “probe-labelled cysteine peptide fold change” value: 0.194 for the first, -2.28 for the second.

Going from “TK1_P04183_206_ENCPVPGKPGEAVAAR (UniProt P04183)” to “TONSL_Q96HA7_231_ECAHTMR (UniProt Q96HA7)”, the “probe-labelled cysteine peptide fold change” value falls from -0.211 to -1.42.

Going from “STK11IP_Q8N1F8_707+710_TESPAVCPNCGSDHVVLLAVSR (UniProt Q8N1F8)” to TNS3_Q68CZ2_88_MCTICK (UniProt Q68CZ2), the “probe-labelled cysteine peptide fold change” value falls from 0.166 to -0.873.

Compared with “TATDN3_Q17R31_66_YNGFVLPCLGVHPVQGLPPEDQR (UniProt Q17R31)”, “TDRD7_Q8NHU6_1029_CNQWSEEASMVFR (UniProt Q8NHU6)” is lower in “probe-labelled cysteine peptide fold change” value: 1.04 for the first, -0.845 for the second.

Compared with “THOP1_P52888_175_KLSLLCIDFNK (UniProt P52888)”, “TANC1_Q9C0D5_800_MDALSCFLIK (UniProt Q9C0D5)” is lower in “probe-labelled cysteine peptide fold change” value: 0.0417 for the first, -1.29 for the second.

First: SYK_P43405_597_MGCPAGCPR (UniProt P43405)
Second: TANK_Q92844_318_TKPSNLVNTCIR (UniProt Q92844)
UniProt Q92844, sequence (Q92844 whole entry, looked up): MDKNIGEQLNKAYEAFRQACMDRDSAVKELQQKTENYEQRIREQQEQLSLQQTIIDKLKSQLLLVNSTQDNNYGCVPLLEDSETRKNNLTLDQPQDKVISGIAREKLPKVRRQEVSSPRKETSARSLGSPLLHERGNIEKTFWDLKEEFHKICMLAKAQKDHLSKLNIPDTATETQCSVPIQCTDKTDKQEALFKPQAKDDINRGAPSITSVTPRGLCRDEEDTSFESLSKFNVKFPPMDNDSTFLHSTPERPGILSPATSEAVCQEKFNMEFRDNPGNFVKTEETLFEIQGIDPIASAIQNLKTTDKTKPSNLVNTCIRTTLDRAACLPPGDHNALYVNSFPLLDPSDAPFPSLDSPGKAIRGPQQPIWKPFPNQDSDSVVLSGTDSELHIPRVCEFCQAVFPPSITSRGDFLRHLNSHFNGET
The “probe-labelled cysteine peptide fold change” value of the first is higher: -0.138 for the first, -0.558 for the second.

Going from “TCF20_Q9UGU0_1795_SEDCGGGPR (UniProt Q9UGU0)” to “TNPO1_Q92973_862_DDLRDMFCK (UniProt Q92973)”, the “probe-labelled cysteine peptide fold change” value falls from -0.0709 to -0.192.

Going from “SOS1_Q07889_838_CIVETENLEER (UniProt Q07889)” to “TMEM173_Q86WV6_12_PHSSLHPSIPCPR (UniProt Q86WV6)”, the “probe-labelled cysteine peptide fold change” value falls from 0.392 to -0.625.

Compared with “SORD_Q00796_179_VLVCGAGPIGMVTLLVAK (UniProt Q00796)”, “SRP9_P49458_48_VTDDLVCLVYK (UniProt P49458)” is higher in “probe-labelled cysteine peptide fold change” value: -1.77 for the first, -0.255 for the second.

Going from “SORD_Q00796_165_LPDNVTFEEGALIEPLSVGIHACR (UniProt Q00796)” to “TMEM209_Q96SK2_495_TFTSQHFVQTPNKPDVTNENVFCIYQSAINPPHYELIYQR (UniProt Q96SK2)”, the “probe-labelled cysteine peptide fold change” value falls from 0.188 to 0.0358.

Compared with “STX12_Q86Y82_29_DFSSIIQTCSGNIQR (UniProt Q86Y82)”, “TEPSIN_Q96N21_273_ACGLLNCEAVLQLLTCHLR (UniProt Q96N21)” is higher in “probe-labelled cysteine peptide fold change” value: 0.0626 for the first, 2.62 for the second.

First: THOC5_Q13769_282_HLPPPLYVLFVQATAYGQACDK (UniProt Q13769)
UniProt Q13769, sequence (Q13769 whole entry, looked up): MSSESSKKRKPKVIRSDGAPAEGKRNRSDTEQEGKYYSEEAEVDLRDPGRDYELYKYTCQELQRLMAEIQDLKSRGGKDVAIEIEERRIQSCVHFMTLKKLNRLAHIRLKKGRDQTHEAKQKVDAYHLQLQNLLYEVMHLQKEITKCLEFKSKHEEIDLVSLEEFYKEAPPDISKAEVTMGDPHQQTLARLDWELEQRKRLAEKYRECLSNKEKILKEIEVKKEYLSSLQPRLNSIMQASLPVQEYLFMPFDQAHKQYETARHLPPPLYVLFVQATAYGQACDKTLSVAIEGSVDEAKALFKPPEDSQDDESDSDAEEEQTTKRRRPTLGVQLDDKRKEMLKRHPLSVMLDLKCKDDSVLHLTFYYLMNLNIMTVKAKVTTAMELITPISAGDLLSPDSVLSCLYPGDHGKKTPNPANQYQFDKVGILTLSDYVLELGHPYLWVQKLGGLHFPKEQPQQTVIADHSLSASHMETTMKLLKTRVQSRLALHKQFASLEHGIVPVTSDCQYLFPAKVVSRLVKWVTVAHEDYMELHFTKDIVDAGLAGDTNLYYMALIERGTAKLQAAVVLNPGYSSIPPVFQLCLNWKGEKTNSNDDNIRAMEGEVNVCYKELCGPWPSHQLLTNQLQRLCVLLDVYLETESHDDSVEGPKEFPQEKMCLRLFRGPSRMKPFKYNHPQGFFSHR
Second: STXBP1_P61764_110_AAHVFFTDSCPDALFNELVK (UniProt P61764)
The “probe-labelled cysteine peptide fold change” value of the first is higher: 1.48 for the first, 0.527 for the second.

Compared with “TGS1_Q96RS0_357_ECPASGQSEPR (UniProt Q96RS0)”, “TNPO1_Q92973_205_SHAVACVNQFIISR (UniProt Q92973)” is lower in “probe-labelled cysteine peptide fold change” value: 0.216 for the first, 0.0841 for the second.
